A selection: hits, their analogues and other compounds. The true share with any hit is near 1.7%.
HTR5A inv ctr = HTR5A inverse agonism, opioid heterodimer counter-screen; P47898; HTR5A cell line, luminescence; inhibition, % at 9.3 µM; actives 0.083% (n = 340,000); AID 504634; in the data active = inhibition mostly above about 23%, no sharp cut-off; inactive = mostly below about 18%
Target sequence (P47898 whole entry, looked up): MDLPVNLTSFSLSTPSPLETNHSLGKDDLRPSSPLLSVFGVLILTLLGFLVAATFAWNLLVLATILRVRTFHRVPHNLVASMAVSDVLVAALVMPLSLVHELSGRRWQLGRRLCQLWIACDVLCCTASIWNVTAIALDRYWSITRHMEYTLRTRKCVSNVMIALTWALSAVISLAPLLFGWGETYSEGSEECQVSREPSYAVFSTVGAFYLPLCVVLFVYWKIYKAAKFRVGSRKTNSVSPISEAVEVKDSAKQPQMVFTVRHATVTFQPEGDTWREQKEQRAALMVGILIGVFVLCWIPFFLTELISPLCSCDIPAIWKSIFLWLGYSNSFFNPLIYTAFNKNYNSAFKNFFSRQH
V-ATPase pH = yeast V-ATPase proton transport regulation by pHLuorin. actives 0.37% (n = 350,000). response, % at 10 µM. S. cerevisiae, pHLuorin cytosolic pH fluorescence; in the data active = response mostly above about 7.3%, no sharp cut-off; inactive = mostly below about 5.4%; note: actives read high
HTR5A ag ctr = counter-screen for OPRM1-OPRD1 agonists: human HTR5A agonism; HTR5A agonist assay, luminescence, cell-based; activation, % at 9.3 µM; actives 0.61% (n = 340,000); AID 504692; in the data active = activation mostly above about 9.5%, no sharp cut-off; inactive = mostly below about 7.6%
MOR-DOR ag = OPRM1-OPRD1 heterodimerization agonism; cells, luminescence; activation, % at 9.3 µM; actives 0.3% (n = 340,000)
beta cell repl = MIN6 beta-cell proliferation induction; AID 2380; proliferation, % at 10 µM; actives 0.29% (n = 330,000); MIN6 cells proliferation, ATPlite luminescence, 48 h; cells starved in 0.2% serum; 100% = growth in 10% serum;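 active = compounds whose signal lies at least 3.5 SD above the mean of all wells on their plate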
OPRM1-OPRD1 inv = inverse agonists of human mu-delta opioid receptor heterodimerization; cell-based MOR-DOR heterodimer luminescence, inverse agonism; AID 504357; inhibition, % at 9.3 µM; P35372+P41143; actives 0.21% (n = 340,000); in the data active = inhibition above about 22%, passing the limit was not always enough
MOR-DOR ag conf = OPRM1-OPRD1 heterodimer agonism, confirmation | shares compounds with MOR-DOR ag | cells, MOR-DOR heterodimerization, luminescence complementation | activation, % at 9.3 µM | actives 45% (n = 830) | AID 504904
HTR5A ag ctr2 = activates human HTR5A in OPRM1-OPRD1 agonist counter-screen | shares compounds with MOR-DOR ag | HTR5A agonist counterscreen, cell luminescence | AID 504905 | activation, % at 9.3 µM | actives 8% (n = 830); in the data active = activation above about 17%
OPRM1-D1 inv cf = confirmation of human OPRM1-OPRD1 heterodimerization inverse agonists. inhibition, % at 9.3 µM. shares compounds with OPRM1-OPRD1 inv. cells expressing OPRM1/OPRD1 heterodimer, luminescence. actives 20% (n = 580); in the data active = inhibition above about 32%
HTR5A inv count = counter-screen for OPRM1-OPRD1 inverse agonists: human HTR5A inverse agonism | inhibition, % at 9.3 µM | HTR5A-expressing cells, luminescence | 580 tested, under 10 active | AID 504914 | shares compounds with OPRM1-OPRD1 inv; call rule not given here
Each line names hits and unclear results; the compound was inactive in the other large screens (follow-up assays come after a bar, where shown). Cut-off read from the data, not from the text of the source, unless noted: active = activation above about 18%; inactive = the rest.

CC(=O)c1cc(F)ccc1OCC(=O)Nc1ccc2c(c1)OCO2	none
N#CC1=C(N)Oc2cc3ccccc3cc2C1c1cccnc1 (stereo not drawn)	none
c1ccc(C2[C@H]3CN(Cc4cccnc4)[C@H](c4ccccc4)C34CC2(c2cccnc2)C4)cc1 (stereo partly drawn)	MOR-DOR ag 80 | MOR-DOR ag conf 75 | HTR5A ag ctr2 inactive
CN(C)C(CNC(=O)c1cc2ccccc2o1)c1ccco1 (stereo not drawn)	MOR-DOR ag 22 | MOR-DOR ag conf 147 | HTR5A ag ctr2 inactive
CCOCCCNC(=O)/C(C#N)=C/c1cc(OC)c(O)c([N+](=O)[O-])c1	OPRM1-OPRD1 inv 29.8 | OPRM1-D1 inv cf inactive | HTR5A inv count inactive
COc1cccc(C(=O)OCC(=O)N2CCc3ccccc3C2)c1	none
COc1ccc2oc(C)c(C(=O)c3ccc([N+](=O)[O-])cc3)c2c1	none
COc1ccc(S(=O)(=O)Nc2c(C)n(C)n(-c3ccccc3)c2=O)c(Cl)c1Cl	OPRM1-OPRD1 inv 31.0 | OPRM1-D1 inv cf inactive | HTR5A inv count inactive
COc1ccc(OC)c(NC(=O)c2cc(-c3cc(Cl)ccc3O)n[nH]2)c1	MOR-DOR ag 19 | MOR-DOR ag conf inactive | HTR5A ag ctr2 inactive
CCOc1ccc(NC(=O)CN(C)C(=O)Cc2ccc3c(c2)OCCO3)cc1OCC	none (no result: HTR5A inv ctr, HTR5A ag ctr, MOR-DOR ag, beta cell repl, OPRM1-OPRD1 inv)
Cc1cccc(NC(=S)N/N=C/c2cccc([N+](=O)[O-])c2)c1	none
Cc1c(C(=O)N/N=C/c2ccncc2)no[n+]1[O-]	none
Cc1ccc(NNC(=O)c2ccno2)cc1Cl	OPRM1-OPRD1 inv 52.2 | OPRM1-D1 inv cf inactive | HTR5A inv count inactive
CCN(Cc1ccccc1)S(=O)(=O)c1ccc(C(=O)N(CCCN(C)C)c2nc3ccc(F)cc3s2)cc1	MOR-DOR ag 412 | MOR-DOR ag conf inactive | HTR5A ag ctr2 inactive
CCN(CC(=O)Nc1c(F)cccc1F)C(=O)c1csc2c1CCCC2	none
CC1NC(=S)N(Cc2ccccc2)C1=O (stereo not drawn)	OPRM1-OPRD1 inv 33 | OPRM1-D1 inv cf inactive | HTR5A inv count inactive
O=C(COC(=O)CCC(=O)c1ccc(F)cc1)Nc1ccc2[nH]c(=O)[nH]c2c1	none
CCc1ccc2nc(N(CCCN(C)C)C(=O)c3ccc(S(=O)(=O)N(C)C4CCCCC4)cc3)sc2c1	MOR-DOR ag 19 | MOR-DOR ag conf 50 | HTR5A ag ctr2 inactive
OCC[C@H]1C[C@H](O)[C@@H](O)[C@]2(OCc3ccccc32)O1	none
CCO/C([O-])=N/c1sn[n+](C)c1C	none (no result: HTR5A inv ctr, HTR5A ag ctr, MOR-DOR ag, OPRM1-OPRD1 inv)
CCOC(=O)C1=C(c2ccccc2)NC(=O)NC1c1ccc(O)c(Cl)c1 (stereo not drawn)	HTR5A ag ctr 31, MOR-DOR ag 103 | MOR-DOR ag conf 82 | HTR5A ag ctr2 28
Cc1ccc(NC(=S)NNC(=O)c2nn(C)cc2Cl)cc1	OPRM1-OPRD1 inv 29 | OPRM1-D1 inv cf inactive | HTR5A inv count inactive
COc1ccc(NC(=O)c2cc(S(=O)(=O)N3CCCC3)ccc2C)cn1	none
CCc1ccc2nc(N(CCCN(C)C)C(=O)c3ccc(S(=O)(=O)N4CCc5ccccc5C4)cc3)sc2c1	MOR-DOR ag 29 | MOR-DOR ag conf 36 | HTR5A ag ctr2 inactive
O=C(Nc1nc2ccccc2n1CCN1CCOCC1)c1ccc(COc2ccccc2Br)o1	none (no result: HTR5A inv ctr, V-ATPase pH, HTR5A ag ctr, MOR-DOR ag, OPRM1-OPRD1 inv)
COc1ccc(-c2cc(C(=O)N3CCN(c4ccccc4)CC3)no2)cc1	none
CN(C)CCCN(C(=O)c1ccc(S(=O)(=O)N(C)C2CCCCC2)cc1)c1nc2ccc(F)cc2s1	MOR-DOR ag 327 | MOR-DOR ag conf 121 | HTR5A ag ctr2 inactive
CCc1c(C)nc(SCC(=O)Nc2nc(-c3ccc(OC)cc3)cs2)[nH]c1=O	none
CCOC(=O)N1CCC(NC(=O)c2cc3c(=O)[nH]c4ccccc4c3n2C)CC1	none
CC(=O)OCC1(C)CN(c2ccccc2)N(C(C)=O)C1=O (stereo not drawn)	OPRM1-OPRD1 inv 40 | OPRM1-D1 inv cf inactive | HTR5A inv count inactive
O=S(=O)(c1ccccc1)N1CCN(C(c2ccccc2)c2ccc(OC(F)(F)F)cc2)CC1 (stereo not drawn)	none
CS(=O)(=O)Nc1cccc(C(=O)CC2(O)C(=O)Nc3ccc(Br)cc32)c1 (stereo not drawn)	OPRM1-OPRD1 inv 35 | OPRM1-D1 inv cf inactive | HTR5A inv count inactive
CC1(C)Cc2cccc(OCC(=O)Nc3ccc(OCC(N)=O)cc3)c2O1	none
COc1ccc(S(=O)(=O)Nc2ccc3c(c2)n(C)c(=O)n3C)cc1	none
O=C1Nc2ccccc2C1=Nc1ccc2[nH]c3ccccc3c2c1	OPRM1-OPRD1 inv 49 (no result: beta cell repl) | OPRM1-D1 inv cf inactive | HTR5A inv count inactive
CCOc1ccc(C(=O)NCC(=O)OCCN2C(=O)c3ccccc3C2=O)cc1OCC	none
O=C1c2cc([N+](=O)[O-])ccc2-c2cc(Cl)c(NC(=O)C(F)(F)F)cc21	none (no result: beta cell repl)
CC(CCc1ccccc1)NC(=O)c1ccc(NC(=O)c2ccccc2)cc1 (stereo not drawn)	MOR-DOR ag 26 | MOR-DOR ag conf inactive | HTR5A ag ctr2 inactive
COc1cc(C(=O)NCC(c2cccs2)N(C)C)cc(Cl)c1OC(C)C (stereo not drawn)	MOR-DOR ag 48 | MOR-DOR ag conf inactive | HTR5A ag ctr2 inactive
COc1ccccc1N1CCN(C(c2cccs2)C(C)NC(=O)c2ccco2)CC1 (stereo not drawn)	MOR-DOR ag 91 | MOR-DOR ag conf 119 | HTR5A ag ctr2 inactive
Clc1cccc(Cl)c1CSc1nnc(-c2ccncc2)s1	MOR-DOR ag 21 | MOR-DOR ag conf inactive | HTR5A ag ctr2 inactive
CCCC(=O)OCCNc1cc(Sc2nc3ccccc3[nH]2)c2nonc2c1[N+](=O)[O-]	OPRM1-OPRD1 inv 35 | OPRM1-D1 inv cf inactive | HTR5A inv count inactive
Nc1nc(SCC(=O)Nc2ccccc2)nc2nc3c(cc12)CCCC3	MOR-DOR ag 35 | MOR-DOR ag conf inactive | HTR5A ag ctr2 inactive
CC(=O)Oc1ccc(OC(C)=O)c2c1CC(C)=C(C)C2	OPRM1-OPRD1 inv 39 | OPRM1-D1 inv cf 60 | HTR5A inv count inactive
O=C(CN1C(=O)C2CC=CCC2C1=O)OCC(=O)c1ccc(Cl)c([N+](=O)[O-])c1 (stereo not drawn)	HTR5A inv ctr 38.2, OPRM1-OPRD1 inv 89.5 | OPRM1-D1 inv cf 59.1 | HTR5A inv count inactive

From PubChem BioAssay
